These results are taken from PubChem BioAssay.

The nature of assay [1]: inhibitors of TNFa-induced NFkB p65 translocation, primary screen, imaging, HUVEC, MLSMR starter and 10KST1 sets (AID 438;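 active means inhibition above 20% together with a positive visual image hit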;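 further: compound added about 3h40 before a 20 min TNFalpha stimulation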;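 on inhibition: signal is the nuclear over cytoplasmic p65 intensity ratio per well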). The settings on record: HUVEC TNFa-induced p65 nuclear translocation; cell count: measured here: nuclei count (cytotoxicity indicator), at 2.08 µM; inhibition: at 2 µM, stronger effect = higher value, 0% TNFa-plus-vehicle, 100% no-TNFa wells.
A short description of assay [2]: inhibitors of mutant huntingtin aggregation, primary screen, imaging, exon1htt(103Q)mCFP cells, high-content imaging (AID 483;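 active means visual image review flags a hit and inhibition of aggregation exceeds 20%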;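 further: compound exposure lasted 3 days before fixation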;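 on nuclei count: percent of the per-plate median nuclei count of sample wells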). Particulars: exon1htt(103Q)mCFP cell line, aggregate imaging, at 2 µM; inhibition of aggregation: stronger effect = higher value; nuclei count: measured here: cell count, toxicity.
Assay [3] can be described thus: inhibitors of E-selectin induction by TNFa, primary screen, imaging, HUVEC, immunofluorescence, MLSMR starter and 10KST1 sets (AID 487;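 active means visually confirmed hit in the image check and inhibition above 20%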;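 on inhibition: signal is fraction of cell area covered by stained E-selectin grains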;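 on nuclei count: 100% = median nuclei count of all wells on the same plate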). Particulars: HUVEC TNFalpha-induced E-selectin immunofluorescence imaging, at 2 µM; inhibition: stronger effect = higher value; nuclei count: measured here: cell number, toxicity.
In assay [4] the target is Voltage-gated potassium channel subunit beta-2 (Rattus norvegicus) (UniProt P62483). Briefly: KvBeta enzyme negative modulators, primary screen, biochemical, NADPH fluorescence (AID 622;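 active means fluorescence slope higher than the sample average by over 3 SD, cut at about -0.22 in these data, passing the limit was not always enough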;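 further: slope of raw intensity against log time taken from 70 to 1610 s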). The settings on record: recombinant KvBeta, 4-cyanobenzaldehyde reduction, at 10 µM, stronger effect = higher value.
Voltage-gated potassium channel subunit beta-2 (Rattus norvegicus), sequence (P62483 whole entry, looked up): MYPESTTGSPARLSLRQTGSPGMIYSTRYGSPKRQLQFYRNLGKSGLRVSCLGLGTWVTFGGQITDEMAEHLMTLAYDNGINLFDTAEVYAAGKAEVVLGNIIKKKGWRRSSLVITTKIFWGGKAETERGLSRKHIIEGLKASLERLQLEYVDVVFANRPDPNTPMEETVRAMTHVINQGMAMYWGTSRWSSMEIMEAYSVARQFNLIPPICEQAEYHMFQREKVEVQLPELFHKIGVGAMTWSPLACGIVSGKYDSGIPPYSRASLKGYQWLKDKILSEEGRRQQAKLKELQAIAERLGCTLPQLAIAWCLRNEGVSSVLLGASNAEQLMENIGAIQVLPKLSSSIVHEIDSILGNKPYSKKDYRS
The target is the same in assay [5]. Briefly: KvBeta positive modulators, primary screen, biochemical, NADPH fluorescence (AID 623).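 Further: fluorescence intensity change per second fitted from 20 to 320 s.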 Particulars: Recombinant KvBeta, NADPH fluorescence decrease slope, 10 min; at 10 µM; stronger effect = lower value.
The target of assay [6] is Alpha-2C adrenergic receptor (Homo sapiens) (UniProt P18825). Briefly: modulators of alpha2C/GIRK thallium flux, primary screen, cell-based, HEK293 alpha2C/GIRK1/2 (AID 624;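 active means fluorescence slope after compound addition differing from the mean of all screened samples at 99.7% confidence, in either direction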;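 further: slope of fluorescence ratio to pre-addition baseline per second over 15 to 24 s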). The settings on record: thallium flux BTC fluorescence, at 10 µM, actives lie on both sides.
Alpha-2C adrenergic receptor (Homo sapiens), sequence (P18825 whole entry, looked up): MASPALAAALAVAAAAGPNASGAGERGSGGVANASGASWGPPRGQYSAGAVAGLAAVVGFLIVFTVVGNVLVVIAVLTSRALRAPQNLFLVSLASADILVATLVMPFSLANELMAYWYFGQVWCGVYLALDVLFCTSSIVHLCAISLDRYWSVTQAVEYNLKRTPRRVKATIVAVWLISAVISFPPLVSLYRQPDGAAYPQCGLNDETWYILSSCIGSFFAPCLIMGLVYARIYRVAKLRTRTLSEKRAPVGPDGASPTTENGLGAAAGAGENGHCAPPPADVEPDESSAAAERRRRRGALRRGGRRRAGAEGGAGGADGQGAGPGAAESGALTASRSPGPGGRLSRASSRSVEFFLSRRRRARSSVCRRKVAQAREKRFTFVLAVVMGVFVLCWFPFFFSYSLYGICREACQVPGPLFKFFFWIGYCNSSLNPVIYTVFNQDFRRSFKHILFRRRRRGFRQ
Assay [7] is described as follows: inhibitors of Sendai virus-induced IRF3 signaling, primary screen, TLR/RLR signaling modifier project, cell-based, Sendai virus stimulus, luciferase, 10K MLSCN set (AID 602276;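 active means inhibition at or above 50% at 10 µM; inactive means inhibition below 50%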;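 further: firefly luciferase from ISG56 promoter only with Renilla not read in this screen; 0% = Sendai virus plus DMSO and 100% = medium plus DMSO without virus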). Particulars: HEK293 RL24 IRF3 luciferase reporter, at 10 µM, stronger effect = higher value. On the technique in general: A reporter such as luciferase makes a cellular process visible.
Assay [8] in a line: inhibitors of poly I:C-induced TLR3 signaling, primary screen, cell-based, poly I:C stimulus, luciferase, 10K MLSCN set (AID 602277;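 active means inhibition of the reporter signal at or above 50%; inactive means inhibition below 50%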). The settings on record: HEK293-TLR3 RL24 IRF3 luciferase reporter, at 10 µM, stronger effect = higher value.

Active and inactive are the calls of the source.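 How the source made its calls, unless noted: active means NADPH fluorescence slope more negative than the mean of all samples by about 3 SD, 99.7% confidence; inactive means the rest.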

Regarding `Cn1cccc1Cc1nnc(SCC(=O)N2CCOCC2)n1-c1ccc(F)cc1`, the cell count in assay [1] was determined as 585. The inhibition (usually the relative decrease from the control value, in per cent) in assay [1] is 5.8% (inactive); in assay [3] it was 55.7% (active); in assay [7], 12.2% (inactive); in assay [8], 28.3% (inactive). In assay [2], the inhibition of aggregation was 26.9% (inactive). Further, the nuclei count turned out to be 89.6% in assay [2] and 96.2% in assay [3]. Moreover, in assay [4], the fluorescence slope is -0.527 (inactive). In addition, the NADPH fluorescence slope in assay [5] was -3.5e-05 (inactive). Further, the slope in assay [6] was 0.00693 (inactive).
Turning to `CC(C)(C)SCCNC(=O)COc1ccc(Cl)cc1`, in assay [1], the cell count was found to be 237. Besides, the inhibition in assay [1] is 3.4% (inactive); in assay [3] it was -272% (inactive); in assay [7] it was -15.2% (inactive); in assay [8], -2.28% (inactive). Moreover, in assay [2], the inhibition of aggregation was 19.9% (inactive). In addition, the nuclei count in assay [2] came to 83.8%; in assay [3], 147%. Besides, in assay [4], the fluorescence slope was -0.419 (inactive). Further, the NADPH fluorescence slope in assay [5] was 1.6e-05 (inactive). Also, the slope in assay [6] is 0.00681 (inactive).
Take `CC(C)N(Cc1nc(-c2ccc(Cl)cc2)no1)C(=O)CN(C)S(=O)(=O)c1ccc(Cl)cc1`: the cell count in assay [1] came out at 629. Moreover, the inhibition was -2.8% (inactive) in assay [1], -53.8% (inactive) in assay [3], 20.4% (inactive) in assay [7] and 25.9% (inactive) in assay [8]. Besides, the inhibition of aggregation in assay [2] was -11.8% (inactive). The results for the nuclei count in assay [2] and in assay [3] were 95.7% and 106%, respectively. The fluorescence slope in assay [4] is -0.467 (inactive). For the same molecule, in assay [5], the NADPH fluorescence slope is -5.4e-05 (inactive). For the same molecule, the slope in assay [6] was 0.00647 (inactive).
As to `Oc1ccc(N2CCN(C(c3ccncc3)c3nnnn3C3CCCC3)CC2)cc1` (centres undefined), in assay [1], the cell count amounted to 661. Further, the inhibition was -18.3% (inactive) in assay [1], -67.5% (inactive) in assay [3], 17% (inactive) in assay [7] and 26.3% (inactive) in assay [8]. In assay [2], the inhibition of aggregation is -5.2% (inactive). In addition, the nuclei count in assay [2] is 101%; in assay [3], 115%. The fluorescence slope in assay [4] was -0.502 (inactive). The NADPH fluorescence slope in assay [5] was -4.4e-05 (inactive). In assay [6], the slope was 0.00598 (inactive).
In the case of `CCN(CC)S(=O)(=O)c1ccc2[nH]cc(C(=O)NCCC3=CCCCC3)c(=O)c2c1`, the cell count in assay [1] is 344. The inhibition is 8.4% (inactive) in assay [1], 96.3% (active) in assay [3], 12% (inactive) in assay [7] and 6.76% (inactive) in assay [8]. Besides, the inhibition of aggregation in assay [2] is -4.1% (inactive). Besides, the nuclei count in assay [2] is 71.6%; in assay [3], 91%. Further, the fluorescence slope in assay [4] was -0.498 (inactive). Further, the NADPH fluorescence slope in assay [5] was -4.6e-05 (inactive). The slope in assay [6] was 0.00467 (inactive).
For `Cc1cnc(C(=O)Nc2nnc(C(C)C)s2)cn1`, the cell count in assay [1] was determined as 569. The inhibition was -8.8% (inactive) in assay [1], -28.6% (inactive) in assay [3], -25.1% (inactive) in assay [7] and -89.5% (inactive) in assay [8]. Moreover, the inhibition of aggregation in assay [2] was 10.8% (inactive). For the same molecule, the nuclei count in assay [2] turned out to be 107%; in assay [3], 118%. The fluorescence slope in assay [4] was -0.5 (inactive). Further, the NADPH fluorescence slope in assay [5] is -3.3e-05 (inactive). In addition, the slope in assay [6] was 0.00641 (inactive).
For `CCOC(=O)c1ccc2nc(C)c3c(c2c1)OC(C)C3` (centres undefined), the cell count in assay [1] is 308. The inhibition was -13% (inactive) in assay [1], 9% (inactive) in assay [3], -5.44% (inactive) in assay [7] and 20.2% (inactive) in assay [8]. Further, the inhibition of aggregation in assay [2] is 1.1% (inactive). Besides, the nuclei count in assay [2] came to 94.2%; in assay [3], 122%. The fluorescence slope in assay [4] is -0.349 (inactive). The NADPH fluorescence slope in assay [5] was 1.7e-05 (inactive). Besides, in assay [6], the slope was 0.00348 (inactive).
On to `CN(C)CCNC(=O)c1ccc(COCC(F)(F)F)cc1`, for which the cell count in assay [1] came out at 500. For the same molecule, the inhibition in assay [1] is -2.2% (inactive); in assay [3], -22.6% (inactive); in assay [7] it was 14.2% (inactive); in assay [8], 9.51% (inactive). Moreover, the inhibition of aggregation in assay [2] is -17.1% (inactive). The nuclei count came to 112% in assay [2] and 99% in assay [3]. The fluorescence slope in assay [4] was -0.408 (inactive). Further, the NADPH fluorescence slope in assay [5] was -3.8e-05 (inactive). Moreover, the slope in assay [6] is 0.00605 (inactive).
With `CC1CCCN(C(=O)c2cc3c(-c4ccc(Cl)cc4)nn(C)c3s2)C1` (centres undefined), in assay [1], the cell count turned out to be 749. Besides, the inhibition in assay [1] was -1.7% (inactive); in assay [3], -30.2% (inactive); in assay [7], 7.9% (inactive); in assay [8], 45.2% (inactive). In addition, the inhibition of aggregation in assay [2] is -30.1% (inactive). In addition, the nuclei count in assay [2] stood at 104%; in assay [3], 111%. The fluorescence slope in assay [4] was -0.607 (inactive). For the same molecule, the NADPH fluorescence slope in assay [5] was -5.2e-06 (inactive). The slope in assay [6] is 0.00725 (inactive).
`CSc1ccc(-c2nc(CSCC(=O)N3CCOCC3)c(C)o2)cc1`: in assay [1], the cell count was 243. In addition, the inhibition in assay [1] is 2.7% (inactive); in assay [3] it was -16.1% (inactive); in assay [7], -23.3% (inactive); in assay [8], -88.4% (inactive). The inhibition of aggregation in assay [2] was -6% (inactive). In addition, the results for the nuclei count in assay [2] and in assay [3] were 89.5% and 101%, respectively. The fluorescence slope in assay [4] was -0.523 (inactive). The NADPH fluorescence slope in assay [5] was -5.8e-05 (inactive). Moreover, the slope in assay [6] is 0.00525 (inactive).
With `COc1ccc(CCNS(=O)(=O)c2ccc3oc(C(=O)O)c(C)c3c2)cc1OC`, the cell count in assay [1] stood at 612. Moreover, the inhibition was -11.4% (inactive) in assay [1], -32% (inactive) in assay [3], 12.5% (inactive) in assay [7] and 21.9% (inactive) in assay [8]. Also, in assay [2], the inhibition of aggregation is 3.9% (inactive). In addition, the values for the nuclei count in assay [2] and in assay [3] were 107% and 114%, respectively. Moreover, the fluorescence slope in assay [4] is -0.444 (inactive). Moreover, the NADPH fluorescence slope in assay [5] was 6.2e-05 (inactive). Besides, the slope in assay [6] is 0.00543 (inactive).
For `C/C=C(\C)c1nnc(NC(=O)C(C)C)s1`, the cell count in assay [1] was found to be 382. Besides, the inhibition is -29% (inactive) in assay [1], -50.6% (inactive) in assay [3], -13.7% (inactive) in assay [7] and -7.26% (inactive) in assay [8]. Besides, the inhibition of aggregation in assay [2] was -12.2% (inactive). The nuclei count worked out at 98.7% in assay [2] and 95.4% in assay [3]. The fluorescence slope in assay [4] was -0.474 (inactive). Also, the NADPH fluorescence slope in assay [5] is 2.8e-06 (inactive). The slope in assay [6] is 0.00558 (inactive).
Take `O=C(CN1CCN(Cc2ccccc2)CC1)Nc1ccc(Cl)cn1`: in assay [1], the cell count was found to be 615. For the same molecule, the inhibition is -12.7% (inactive) in assay [1], -26% (inactive) in assay [3], 17.4% (inactive) in assay [7] and 29.5% (inactive) in assay [8]. The inhibition of aggregation in assay [2] was 19.3% (inactive). For the same molecule, the figures for the nuclei count in assay [2] and in assay [3] were 81.8% and 92%, respectively. For the same molecule, in assay [4], the fluorescence slope is -0.502 (inactive). For the same molecule, the NADPH fluorescence slope in assay [5] was -2.1e-05 (inactive). In addition, the slope in assay [6] was 0.00402 (inactive).
For the molecule `CCN(CCCNC(=O)C1CCN(S(=O)(=O)c2cccc3nonc23)CC1)Cc1ccccc1`, in assay [1], the cell count worked out at 297. The inhibition in assay [1] is 16.9% (inactive); in assay [3], -72.5% (inactive); in assay [7], 13.3% (inactive); in assay [8] it was 29.8% (inactive). Besides, the inhibition of aggregation in assay [2] was 14.3% (inactive). The nuclei count in assay [2] came out at 92.7%; in assay [3], 110%. Moreover, in assay [4], the fluorescence slope is -0.43 (inactive). For the same molecule, the NADPH fluorescence slope in assay [5] was -4.9e-05 (inactive). Moreover, the slope in assay [6] is 0.00388 (inactive).
